Inconclusive results are not listed. Where a call stands in place of a potency, no number is given. Calls of active or inactive are those of the source. Unless noted, calls follow the shape of the dose curve; as a rule, active = well fitted curve in the direction sought with a large enough effect; inconclusive = small, poorly fitted or top-dose-only effect, or another doubt; inactive = no such curve, though single readings can be large; an effect the other way counts as inactive or inconclusive.
Columns and labels:
[1] = tested on: Zika virus NS2B-NS3 protease; assay: Primary screen GU AMC qHTS for Zika virus inhibitors (AID 1347154); also: nearly all actives have a fitted effect of over 70% in size
In short: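 Unlinked Zika NS2B hydrophilic domain/NS3 protease domain noncovalent complex (25 nM final) in 10 mM Tris-HCl pH 8.0, 0.01% Tween 20, with AMC peptide substrate. Fluorescence (ex 340, em 450 nm) change over 15 min, room temperature; percent inhibition fitted to 4-parameter Hill equation.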

[2] = Primary qHTS for small molecule stabilizers of the endoplasmic reticulum resident proteome: Secreted ER Calcium Modulated Protein (SERCaMP) assay (AID 1508630)
In short: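 GLuc-SERCaMP-expressing SH-SY5Y cells, pretreated 16 h with compound, are challenged with thapsigargin to empty ER calcium stores; after 4 h, coelenterazine is added directly to the medium and luminescence is imaged.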

[3] = biological target: Cytochrome P450 1A2 (Homo sapiens) (UniProt P05177); assay: p450-cyp1a2 (AID 410; calls by dose curve; also: potency is read from the fitted curve at half-maximal effect)
Cytochrome P450 1A2 (Homo sapiens), sequence (P05177 whole entry, looked up): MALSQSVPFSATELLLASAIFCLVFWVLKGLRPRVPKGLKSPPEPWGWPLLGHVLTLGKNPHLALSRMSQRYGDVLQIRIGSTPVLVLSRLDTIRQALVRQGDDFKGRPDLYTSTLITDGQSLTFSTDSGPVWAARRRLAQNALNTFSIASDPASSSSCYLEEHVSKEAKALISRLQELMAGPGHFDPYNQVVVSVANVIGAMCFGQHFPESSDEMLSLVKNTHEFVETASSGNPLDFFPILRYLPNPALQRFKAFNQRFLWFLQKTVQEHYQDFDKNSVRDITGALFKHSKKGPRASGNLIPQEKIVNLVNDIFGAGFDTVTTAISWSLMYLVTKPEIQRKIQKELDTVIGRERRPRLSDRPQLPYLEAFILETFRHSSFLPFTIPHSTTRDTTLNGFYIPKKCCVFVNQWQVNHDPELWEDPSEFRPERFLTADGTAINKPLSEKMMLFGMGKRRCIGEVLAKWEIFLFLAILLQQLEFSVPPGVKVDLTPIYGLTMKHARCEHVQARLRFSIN
In short: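 20nM CYP1A2 with 100uM Luciferin-ME (at Km) in 100mM KPO4; compound preincubated 10 min, NADPH regeneration added, 60 min at room temperature. Luciferin quantified by luminescence after detection reagent; normalized to 57 uM furafylline.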

[4] = NFAT Signaling Pathway (AID 444; active = well fitted curve in either direction with a large enough effect, not every such curve was filed as active;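 also: carbachol stimulus at about its EC50 of 1 µM final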); settings: Jurkat NFAT-bla M1, carbachol, beta-lactamase ratio, 5 h; at 38 µM (top of the series)
In short: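 Jurkat cells carrying an NFAT-driven β-lactamase reporter and co-transfected muscarinic M1 receptor were treated with compound plus carbachol (1 uM final, an EC50 level) for 5 h at 37 °C. CCF4 loading followed for 1 h at RT; 460/530 nm ratio gave %activity.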

[5] = biological target: Glucocorticoid receptor (Homo sapiens) (UniProt P04150); assay: GR-GFP Redistribution (AID 450;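 active = compounds whose dose series gives a full or clear partial fitted curve of increased nuclear translocation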; also: potency is read from the fitted curve at half-maximal effect); settings: U2OS GR-GFP nuclear translocation, laser cytometry, 2 h
Glucocorticoid receptor (Homo sapiens), sequence (P04150 whole entry, looked up, the tested form may be a part): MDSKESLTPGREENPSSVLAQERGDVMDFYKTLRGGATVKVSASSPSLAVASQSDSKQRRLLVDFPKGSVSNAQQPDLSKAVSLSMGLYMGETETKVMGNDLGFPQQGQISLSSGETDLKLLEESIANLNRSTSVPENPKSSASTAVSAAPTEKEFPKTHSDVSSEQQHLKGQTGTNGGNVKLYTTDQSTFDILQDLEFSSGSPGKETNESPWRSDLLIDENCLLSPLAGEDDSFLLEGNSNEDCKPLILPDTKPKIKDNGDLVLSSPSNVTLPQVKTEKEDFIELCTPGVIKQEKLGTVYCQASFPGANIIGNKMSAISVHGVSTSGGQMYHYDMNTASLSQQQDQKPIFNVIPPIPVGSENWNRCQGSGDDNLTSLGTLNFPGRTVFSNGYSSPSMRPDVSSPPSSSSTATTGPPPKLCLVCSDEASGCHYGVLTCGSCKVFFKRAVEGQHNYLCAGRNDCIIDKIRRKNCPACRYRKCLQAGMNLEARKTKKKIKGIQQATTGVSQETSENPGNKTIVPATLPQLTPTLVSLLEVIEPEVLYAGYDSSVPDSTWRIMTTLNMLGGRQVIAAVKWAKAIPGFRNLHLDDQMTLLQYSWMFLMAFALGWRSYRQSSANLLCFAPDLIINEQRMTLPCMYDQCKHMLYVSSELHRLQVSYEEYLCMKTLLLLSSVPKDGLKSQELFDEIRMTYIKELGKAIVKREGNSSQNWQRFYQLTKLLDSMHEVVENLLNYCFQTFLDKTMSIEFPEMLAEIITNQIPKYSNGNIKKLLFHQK

[6] = biological target: Glucocorticoid receptor (Homo sapiens) (UniProt P04150); assay: GR-EFC Redistribution (AID 451; calls by dose curve; also: potency is read from the fitted curve at half-maximal effect); settings: CHO-K1 GR-EFC translocation, beta-gal luminescence, 2 h
In short: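 CHO-K1 cells stably expressing nuclear-localized β-gal enzyme acceptor and GR fused C-terminally to the enzyme donor fragment; ligand-driven nuclear translocation restores β-gal by complementation. Compounds titrated up to 46 uM final, 2 h at 37 °C; luminescence read.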

[7] = biological target: Mitogen-activated protein kinase 10 (Mus musculus) (UniProt Q61831); assay: JNK3 AlphaScreen Assay (AID 530; active = well fitted curve in either direction with a large enough effect, not every such curve was filed as active;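 also: kinase came from lysate of stimulated human HepG2 cells; signal reports phosphorylation of biotinylated GST-cJun 1-79 at Ser73 with 10 µM ATP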)
In short: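 Inhibitors reduce antibody binding to phosphorylated biotin-cJun, lowering AlphaScreen luminescence. Lysates from HepG2 cells pre-activated by IL-1beta plus TNF-alpha supplied JNK3; compounds were titrated.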

[8] = biological target: 3',5'-cyclic-AMP phosphodiesterase 4B (Homo sapiens) (UniProt Q07343); assay: qHTS Assay for Inhibitors of PDE-IV (AID 607; active = well fitted activation curve with a large enough effect in the main read-out, with a control signal flat, not every such curve was filed as active; also: potency is read from the fitted curve at half-maximal effect)
3',5'-cyclic-AMP phosphodiesterase 4B (Homo sapiens), sequence (Q07343 whole entry, looked up): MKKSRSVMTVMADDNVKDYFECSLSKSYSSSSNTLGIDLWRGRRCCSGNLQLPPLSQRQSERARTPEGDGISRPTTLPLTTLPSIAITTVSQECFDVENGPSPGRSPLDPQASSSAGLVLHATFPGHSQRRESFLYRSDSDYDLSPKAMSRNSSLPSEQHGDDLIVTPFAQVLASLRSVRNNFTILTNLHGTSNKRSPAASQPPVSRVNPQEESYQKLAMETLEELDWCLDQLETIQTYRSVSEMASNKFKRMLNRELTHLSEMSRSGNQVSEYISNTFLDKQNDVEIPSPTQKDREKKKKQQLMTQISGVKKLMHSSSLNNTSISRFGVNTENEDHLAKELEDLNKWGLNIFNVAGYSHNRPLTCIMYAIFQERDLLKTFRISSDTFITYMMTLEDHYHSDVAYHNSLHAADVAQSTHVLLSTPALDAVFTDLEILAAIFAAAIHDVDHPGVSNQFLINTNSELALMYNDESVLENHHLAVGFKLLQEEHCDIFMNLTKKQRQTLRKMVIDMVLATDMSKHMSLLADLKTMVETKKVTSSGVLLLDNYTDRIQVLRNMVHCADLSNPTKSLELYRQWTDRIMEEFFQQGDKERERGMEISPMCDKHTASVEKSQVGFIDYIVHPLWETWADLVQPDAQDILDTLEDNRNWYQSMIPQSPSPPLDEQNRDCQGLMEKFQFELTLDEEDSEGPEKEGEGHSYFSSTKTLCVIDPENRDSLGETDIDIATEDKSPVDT
In short: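 ACTOne HEK293 cells carry a modified cAMP-gated CNG channel and express endogenous PDE4; plated 1000 cells/well, compounds up to 22.9 uM final. Membrane-potential dye fluorescence (ex 535/em 590) was read; parental cells received 10 uM forskolin + 100 uM RO 20-1724.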

[9] = biological target: Guanine nucleotide-binding protein G(i) subunit alpha-1 (Homo sapiens) (UniProt P63096); assay: qHTS Assay for Inhibitors of RGS12 GoLoco Motif Activity (Green Fluorophore) (AID 879);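 also: negative values mean loss of peptide binding seen as reduced polarization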
Guanine nucleotide-binding protein G(i) subunit alpha-1 (Homo sapiens), sequence (P63096 whole entry, looked up): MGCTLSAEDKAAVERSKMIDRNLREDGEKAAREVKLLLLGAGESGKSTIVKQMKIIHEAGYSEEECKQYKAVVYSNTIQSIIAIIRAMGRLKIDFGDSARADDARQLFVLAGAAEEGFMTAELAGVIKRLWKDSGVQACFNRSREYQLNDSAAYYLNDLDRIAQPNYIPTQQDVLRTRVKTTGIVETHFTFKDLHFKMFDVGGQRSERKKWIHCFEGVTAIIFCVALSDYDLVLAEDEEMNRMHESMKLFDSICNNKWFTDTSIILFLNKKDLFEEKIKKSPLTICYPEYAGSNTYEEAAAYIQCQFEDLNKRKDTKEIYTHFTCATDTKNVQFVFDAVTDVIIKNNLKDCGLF
In short: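 Fluorescence polarization assay: 50 nM Gαi1 with 10 nM FITC-labeled RGS12 GoLoco peptide in 10 mM Tris pH 7.5, 150 mM NaCl, 0.1 mM GDP, 0.05% NP40, 10 min at room temperature with compound.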

[10] = qHTS Assay for Identification of Small Molecule Agonists for Hypoxia Response Element Signaling Pathway (AID 914; active = well fitted activation curve with a large enough effect in the signal ratio, with a control signal flat, not every such curve was filed as active; the % refers to the signal ratio); settings: ME-180 (cervical carcinoma) HRE-bla reporter, beta-lactamase ratio, CoCl2, 17 h; activation: stronger effect = higher value
In short: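 A beta-lactamase reporter under hypoxia response element control in ME-180 cells served as the system. Compound titrations plus EC50 CoCl2 ran 17 h at 37 degrees Celsius; AC50 values were fitted from %Activity.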

[11] = qHTS Assay for Identification of Small Molecule Agonists for Thrombopoietin (TPO) Signaling Pathway (AID 917)
In short: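 Activators of TPO signaling were sought in murine Ba/F3 cells transfected with the human receptor, using a luciferase gene driven by the Glycoprotein IIb promoter; 24-hr compound exposure at 37 C alongside 26 pM TPO, in IL-3-free medium.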

[12] = biological target: Muscarinic acetylcholine receptor M1 (Rattus norvegicus) (UniProt P08482); assay: qHTS Assay for Antagonists of Acetylcholine Muscarinic M1 Receptor: Kinetic Measurement of Intracellular Calcium Response (AID 943); also: nearly all actives have a fitted effect of over 75% in size
Muscarinic acetylcholine receptor M1 (Rattus norvegicus), sequence (P08482 whole entry, looked up): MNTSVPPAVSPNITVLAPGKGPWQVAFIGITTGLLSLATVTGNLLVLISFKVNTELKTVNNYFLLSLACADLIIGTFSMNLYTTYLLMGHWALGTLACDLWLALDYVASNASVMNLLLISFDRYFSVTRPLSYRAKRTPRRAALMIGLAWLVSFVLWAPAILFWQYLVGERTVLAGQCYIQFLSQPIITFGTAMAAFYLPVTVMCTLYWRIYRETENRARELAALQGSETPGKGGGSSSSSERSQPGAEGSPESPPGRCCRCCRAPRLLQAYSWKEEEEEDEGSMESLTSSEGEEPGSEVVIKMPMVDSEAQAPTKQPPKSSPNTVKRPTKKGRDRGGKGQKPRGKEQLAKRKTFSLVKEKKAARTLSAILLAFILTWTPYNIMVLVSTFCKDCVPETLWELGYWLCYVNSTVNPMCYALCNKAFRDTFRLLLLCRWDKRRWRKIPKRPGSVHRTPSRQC
In short: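 CHO cells expressing rat M1 receptor, Fluo-4 loaded, preincubated 10 min with compound, then stimulated with EC80 carbachol (100 nM final). Kinetic calcium fluorescence over 4 min; response taken as peak over basal signal.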

[13] = biological target: Muscarinic acetylcholine receptor M1 (Rattus norvegicus) (UniProt P08482); assay: qHTS Assay for Antagonists of Acetylcholine Muscarinic M1 Receptor: Measurement of IP-One Response (AID 944); also: nearly all actives have a fitted effect of over 75% in size
In short: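 CHO cells stably expressing rat M1, pretreated 10 min with compound, then stimulated 30 min with carbachol at EC80 (200 nM) in LiCl-containing buffer pH 7.4; IP1 accumulation read by HTRF competition (665/620 nm).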

[14] = biological target: Pyruvate kinase (Leishmania mexicana) (UniProt Q27686); assay: qHTS Validation Assay for Inhibitors of Leishmania Mexicana Pyruvate Kinase (AID 945)
Pyruvate kinase (Leishmania mexicana), sequence (Q27686 2-499 E452W): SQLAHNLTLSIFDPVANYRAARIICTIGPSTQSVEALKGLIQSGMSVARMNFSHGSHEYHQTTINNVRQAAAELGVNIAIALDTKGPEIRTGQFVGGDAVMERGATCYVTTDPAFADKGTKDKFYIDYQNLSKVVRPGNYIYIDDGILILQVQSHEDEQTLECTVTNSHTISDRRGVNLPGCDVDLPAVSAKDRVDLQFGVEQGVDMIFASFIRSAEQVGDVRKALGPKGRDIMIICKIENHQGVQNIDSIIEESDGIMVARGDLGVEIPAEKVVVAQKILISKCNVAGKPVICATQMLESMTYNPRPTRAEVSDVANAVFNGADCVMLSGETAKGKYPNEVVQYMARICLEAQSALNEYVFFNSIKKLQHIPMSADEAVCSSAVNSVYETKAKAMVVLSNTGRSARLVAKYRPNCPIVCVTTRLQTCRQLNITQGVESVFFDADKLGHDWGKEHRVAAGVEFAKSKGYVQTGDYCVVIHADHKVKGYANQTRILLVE
In short: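 Compounds are tested as eight-point concentration series. Reactions contain 0.2 nM LmPYK E451W, 0.5 mM PEP, 0.1 mM ADP, 7 mM MgCl2 and 50 mM KCl at pH 7.2, run 1 h at room temperature, then read by PKLight luminescence.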

[15] = biological target: Alpha-galactosidase (Coffea arabica) (UniProt Q42656); assay: Counterscreen for Glucocerebrosidase Inhibitors: qHTS Assay for Coffee Bean alpha-Galactosidase at pH 4.5 (AID 957)
Alpha-galactosidase (Coffea arabica), sequence (Q42656 whole entry, looked up): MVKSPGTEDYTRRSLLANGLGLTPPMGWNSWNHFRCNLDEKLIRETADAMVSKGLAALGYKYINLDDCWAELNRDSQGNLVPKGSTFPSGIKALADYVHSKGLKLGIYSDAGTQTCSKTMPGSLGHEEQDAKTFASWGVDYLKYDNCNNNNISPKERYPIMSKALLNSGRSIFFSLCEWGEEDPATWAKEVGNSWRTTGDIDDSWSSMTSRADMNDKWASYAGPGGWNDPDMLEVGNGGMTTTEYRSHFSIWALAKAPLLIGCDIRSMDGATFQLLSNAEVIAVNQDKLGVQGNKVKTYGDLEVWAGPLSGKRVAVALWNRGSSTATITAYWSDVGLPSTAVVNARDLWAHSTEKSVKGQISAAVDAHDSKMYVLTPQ
In short: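 Coffee bean enzyme (2 nM) with 80 uM 4-methylumbelliferyl alpha-D-galactopyranoside in 50 mM citric acid, 0.005% Tween-20, pH 4.5, 20 min at room temperature; compounds 0.7 nM–77 uM. Stopped at pH 10, fluorescence 365/440 nm; AC50 from Hill fits.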

[16] = biological target: Alpha-galactosidase A (Homo sapiens) (UniProt P06280); assay: Counterscreen for Glucocerebrosidase Inhibitors: qHTS Assay for Human alpha-Galactosidase at pH 4.5 (AID 992)
Alpha-galactosidase A (Homo sapiens), sequence (P06280 whole entry, looked up): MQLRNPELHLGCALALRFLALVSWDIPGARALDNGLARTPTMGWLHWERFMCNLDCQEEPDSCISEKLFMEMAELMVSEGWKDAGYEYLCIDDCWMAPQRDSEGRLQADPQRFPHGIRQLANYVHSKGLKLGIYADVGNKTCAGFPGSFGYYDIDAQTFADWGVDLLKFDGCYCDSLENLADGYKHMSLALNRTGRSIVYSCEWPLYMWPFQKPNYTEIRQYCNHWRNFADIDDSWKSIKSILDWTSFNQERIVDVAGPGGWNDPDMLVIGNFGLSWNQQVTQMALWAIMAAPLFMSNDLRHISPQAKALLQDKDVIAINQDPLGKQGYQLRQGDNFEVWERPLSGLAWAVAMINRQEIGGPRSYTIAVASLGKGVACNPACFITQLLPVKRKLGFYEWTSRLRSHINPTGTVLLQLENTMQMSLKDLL
In short: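 Enzyme at 2 nM final was combined with compound (0.7 nM to 77 uM) and 80 uM 4-methylumbelliferyl alpha-D-galactopyranoside in 50 mM citric acid, 0.005% Tween-20, pH 4.5. After 20 min at room temperature, fluorescence was read (Ex 365/Em 440 nm); AC50 came from Hill fits.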

[17] = qHTS Assay for Lipid Storage Modulators (AID 1519; calls by dose curve); settings: Drosophila S3 cells, BODIPY lipid droplet/cell ratio, laser cytometry, cells loaded with oleic acid; for activity change, negative = inhibition: at 57.5 µM (top of the series)
In short: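 Cells seeded at 5,000 per well were treated with compounds over a concentration series and loaded with oleic acid (400 uM, as added). Lipid droplet fluorescence (488 nm excitation, 500-530 nm channel) was read by laser-scanning cytometry and normalized to 20 uM Triacsin C.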

[18] = biological target: DNA dC->dU-editing enzyme APOBEC-3G (Homo sapiens) (UniProt Q9HC16); assay: qHTS for inhibitors of Vif-A3G interactions: Validation (AID 588379)
DNA dC->dU-editing enzyme APOBEC-3G (Homo sapiens), sequence (Q9HC16 whole entry, looked up): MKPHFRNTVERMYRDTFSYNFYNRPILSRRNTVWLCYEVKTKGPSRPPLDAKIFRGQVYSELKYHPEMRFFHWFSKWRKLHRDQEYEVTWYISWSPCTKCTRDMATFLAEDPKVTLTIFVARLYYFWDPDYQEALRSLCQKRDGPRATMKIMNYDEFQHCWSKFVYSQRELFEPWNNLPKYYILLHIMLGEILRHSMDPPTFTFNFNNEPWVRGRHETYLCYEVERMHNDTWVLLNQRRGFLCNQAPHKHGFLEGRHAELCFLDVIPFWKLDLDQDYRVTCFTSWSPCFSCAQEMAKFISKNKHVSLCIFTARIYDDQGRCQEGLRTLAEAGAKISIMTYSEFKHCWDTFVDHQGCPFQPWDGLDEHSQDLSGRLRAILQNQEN
In short: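 HeLa cells stably expressing Vif and A3G-eYFP, 700 cells/well, incubated overnight at 37 deg C, then exposed to compound overnight at 37 deg C. Inhibition of Vif-mediated degradation read as increased yellow fluorescence (Ex 488/Em 500-530) by laser-scanning cytometry.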

[19] = biological target: Cytochrome P450 3A4 (Homo sapiens) (UniProt P08684); assay: qHTS Assay for Activators of Cytochrome P450 3A4 (AID 885); also: nearly all actives have a fitted effect of over 65% in size
In short: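 20nM CYP3A4 + 25uM Luciferin-PPXE (=KM), 200mM KPO4; cpd 10 min RT; NADPH regen, 60 min RT; stop w/ detection buffer, 20 min; luminescence. Normalized to 57 uM ketoconazole.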

[20] = biological target: Cytochrome P450 2D6 (Homo sapiens) (UniProt P10635); assay: qHTS Assay for Inhibitors and Substrates of Cytochrome P450 2D6 (AID 891); also: nearly all actives have a fitted effect of over 60% in size; also: potency is read from the fitted curve at half-maximal effect;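 as to activity change, negative = inhibition: luciferin methyl ether substrate demethylated by CYP2D6 with NADPH regeneration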
In short: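 Human CYP2D6 (5 nM) with 30 uM Luciferin-ME EGE (at Km) in 100 mM KPO4, compound preincubated 10 min, then NADPH regeneration system for 60 min at room temperature. Luciferin read by luminescence; normalized to 1.43 uM quinidine.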

[21] = biological target: Ubiquitin carboxyl-terminal hydrolase 1 (Homo sapiens) (UniProt O94782); assay: Inhibitors of USP1/UAF1: Pilot qHTS (AID 504865);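 also: rhodamine fluorescence freed from ubiquitin-rhodamine substrate followed over time; top concentration of the series differs between compounds; nearly all actives have a fitted effect of over 35% in size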
In short: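 1nM USP1/UAF1 + cpd, 15 min RT; start w/ Ub-Rho 150nM final; kinetic FL 480/540 nm, 6 reads q60 s. Buffer 50mM HEPES pH 7.8, 0.5mM EDTA, 1mM TCEP, 0.01% Tween-20, 0.1 mg/ml BSA.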

[22] = AP1 Signaling Pathway (AID 357; active = well fitted curve in either direction with a large enough effect, not every such curve was filed as active;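 also: ME-180 reporter cells stimulated with EGF at its EC50 level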)
In short: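 A ratiometric CCF4 readout (405 nm excitation; 460 and 530 nm emission) quantified AP-1-driven beta-lactamase in ME-180 cells after 5 h with compound and EC50 EGF; AC50 values were derived for activators and inhibitors.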

[23] = biological target: Cytochrome P450 2C9 (Homo sapiens) (UniProt P11712); assay: qHTS Assay for Inhibitors and Substrates of Cytochrome P450 2C9 (AID 883); also: nearly all actives have a fitted effect of over 60% in size
In short: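 A luminogenic readout tracked human CYP2C9 (10nM) converting deoxyluciferin (100uM, at KM) in 25mM KPO4 during 60 min at 37C with regenerated NADPH. Values normalized to 57uM sulphaphenazole as complete inhibition.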

[24] = biological target: Cytochrome P450 2C19 (Homo sapiens) (UniProt P33261); assay: qHTS Assay for Inhibitors and Substrates of Cytochrome P450 2C19 (AID 899); also: nearly all actives have a fitted effect of over 60% in size
In short: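 NADPH-dependent conversion of Luciferin-H EGE (10uM, at KM) by 5nM enzyme in 50mM KPO4, 60 min at 37C following 10 min compound preincubation. Stopped with luciferin detection buffer; luminescence read after 20 min.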

[25] = biological target: Alpha-galactosidase (Coffea arabica) (UniProt Q42656); assay: Counterscreen for Glucocerebrosidase Inhibitors: qHTS Assay for Coffee Bean alpha-Galactosidase at pH 5.9 (AID 998)
In short: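 Green coffee bean enzyme (2 nM final) was incubated with compounds (0.7 nM–77 uM) and 4-methylumbelliferyl alpha-D-galactopyranoside (80 uM) in citrate buffer pH 5.9, 20 min at room temperature. High-pH stop; fluorescence 365/440 nm; AC50 from Hill fits.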

[26] = measured here: cell count channel max response
[27] = measured here: lipid channel max response

Q: Which activity change, negative = inhibition [1] does the source give for CCCCC/C=C\C=C\[C@H](CCCCCCCC(=O)O)OO here?
A: -1.43% [at 0.59 µM] (inactive)

Q: And the activity change, negative = inhibition [2]?
A: -24.7% [at 0.478 µM] (inactive)

Q: For C[C@H](N)Cc1c[nH]c2ccc(O)cc12, which Potency [3] is on record?
A: inactive

Q: What about the activity change, negative = inhibition [4] of the same molecule?
A: 3.63% (inactive)

Q: What about the Potency [5] of the same molecule?
A: > 46 µM (inactive)

Q: What about the Potency [6] of the same molecule?
A: > 46 µM (inactive)

Q: What about the outcome [7] of the same molecule?
A: inactive

Q: What about the Potency [8] of the same molecule?
A: inactive

Q: What about the outcome [9] of the same molecule?
A: inactive

Q: And the activation [10]?
A: -4.29% (inactive)

Q: What about the outcome [11] of the same molecule?
A: inactive

Q: What about the Potency [12] of the same molecule?
A: inactive

Q: What about the Potency [13] of the same molecule?
A: inactive

Q: And the outcome [14]?
A: inactive

Q: And the outcome [15]?
A: inactive

Q: And the outcome [16]?
A: inactive

Q: And the activity change, negative = inhibition [17]?
A: 0.648% (inactive)

Q: And the max response [17, 26]?
A: 20.6%

Q: And the max response [17, 27]?
A: 23.2%

Q: And the Potency [18]?
A: inactive

Q: And the Potency [1]?
A: inactive

Q: And the Potency [2]?
A: inactive

Q: With c1ccc(C[C@@H](c2ccccc2)N2CCCCC2)cc1 as the molecule, how does the Potency [3] read?
A: 15.8 µM (active)

Q: What about the Potency [5] of the same molecule?
A: > 46 µM (inactive)

Q: What about the Potency [6] of the same molecule?
A: > 46 µM (inactive)

Q: What about the outcome [7] of the same molecule?
A: inactive

Q: What about the Potency [8] of the same molecule?
A: 4.77 µM (active)

Q: What about the Potency [19] of the same molecule?
A: inactive

Q: What about the Potency [20] of the same molecule?
A: 2 µM (active)

Q: What about the activity change, negative = inhibition [17] of the same molecule?
A: -5.07% (inactive)

Q: And the max response [17, 26]?
A: -11.4%

Q: And the max response [17, 27]?
A: -18.1%

Q: What about the Potency [21] of the same molecule?
A: inactive

Q: What about the Potency [18] of the same molecule?
A: inactive

Q: And the Potency [1]?
A: inactive

Q: What about the Potency [2] of the same molecule?
A: inactive

Q: For N[C@H](CP(=O)(O)O)C(=O)O, which outcome [22] is on record?
A: inactive

Q: What about the Potency [3] of the same molecule?
A: inactive

Q: What about the activity change, negative = inhibition [4] of the same molecule?
A: 5.18% (inactive)

Q: What about the Potency [6] of the same molecule?
A: > 46 µM (inactive)

Q: And the outcome [7]?
A: inactive

Q: And the Potency [8]?
A: inactive

Q: What about the outcome [9] of the same molecule?
A: inactive

Q: And the Potency [23]?
A: inactive

Q: What about the Potency [20] of the same molecule?
A: inactive

Q: And the Potency [24]?
A: inactive

Q: What about the outcome [11] of the same molecule?
A: inactive

Q: And the Potency [12]?
A: inactive

Q: What about the Potency [13] of the same molecule?
A: inactive

Q: And the outcome [14]?
A: inactive

Q: And the outcome [15]?
A: inactive

Q: And the outcome [16]?
A: inactive

Q: What about the outcome [25] of the same molecule?
A: inactive

Q: And the activity change, negative = inhibition [17]?
A: -5.82% (inactive)

Q: And the max response [17, 26]?
A: 12.7%

Q: What about the max response [17, 27] of the same molecule?
A: 11.5%

Q: What about the Potency [18] of the same molecule?
A: inactive

Q: And the Potency [1]?
A: inactive

Q: What about the Potency [2] of the same molecule?
A: inactive

Reference: PubChem BioAssay (NCATS)
